Experimental data: PubChem BioAssay (NCI)
This is part of a sample that, as a whole, favours compounds with a hit. Of some 79,000 tested, about 15% had one in any assay. Active and inactive are the calls of the source. No stated cut-off is given here; in the data, active means growth inhibition above about 70%; inactive means the rest.

Columns and labels:
[1] = NCI Yeast Anticancer Drug Screen. Data for the rad50 strain (AID 155);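 further: 0% = growth of vehicle-only cultures of the same strain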; details: S. cerevisiae rad50 strain growth inhibition, hits give high values
How it was run: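 Readout: growth inhibition relative to vehicle-treated cultures. Compound exposure was carried out in a genetically defined yeast strain deficient in DNA damage repair.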

[2] = NCI Yeast Anticancer Drug Screen. Data for the mec2-1 strain (AID 157); details: S. cerevisiae mec2-1 strain, hits give high values
How it was run: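 Strain: mec2-1 (DNA repair/cell cycle alteration). Compound exposure, then growth measured; inhibition expressed relative to vehicle.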

[3] = NCI Yeast Anticancer Drug Screen. Data for the sgs1 mgt1 strain (AID 161);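 further: 0% = growth of cultures given vehicle only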; details: S. cerevisiae sgs1 mgt1 strain, hits give high values
How it was run: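 Inhibition of yeast growth, normalised to vehicle-treated controls, is reported for a strain bearing genetic alterations in DNA damage repair.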

[4] = NCI Yeast Anticancer Drug Screen. Data for the cln2 rad14 strain (AID 165);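 further: 0% = growth equal to vehicle treated cultures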; details: S. cerevisiae cln2 rad14 strain, hits give high values
How it was run: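 Compounds are applied to the cln2 rad14 yeast strain, and growth is then compared with that of vehicle-treated cultures to give inhibition.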

[5] = NCI Yeast Anticancer Drug Screen. Data for the bub3 strain (AID 167); details: S. cerevisiae bub3 mutant strain, hits give high values
How it was run: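 Readout: yeast growth inhibition, expressed relative to vehicle-only wells. The test organism is a mutant strain from a panel with lesions in DNA repair or checkpoint genes.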

[6] = NCI Yeast Anticancer Drug Screen. Data for the mlh1 rad18 strain (AID 175); details: S. cerevisiae mlh1 rad18 strain growth inhibition, hits give high values
How it was run: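 Read-out is yeast growth inhibition, calculated against vehicle-only controls. The compound was applied to a strain engineered with DNA damage repair alterations.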

[7] = at 5.0 µM (retest, dose inferred, filed as 0.5)
[8] = at 50.0 µM (retest, dose inferred, filed as 5.0)

Measured: growth inhibition

Nc1cccc([As]=S)c1 (configuration not stated)
inactive: [1]; [7] 7% | [2]; [7] 11% | [3]; [7] -9% | [4]; [7] 13% | [5]; [7] -4% | [6]; [7] 15%
active: [1]; [8] 99% | [1]; at 50.0 µM 98.5% | [2]; [8] 99% | [2]; at 50.0 µM 98.9% | [3]; [8] 100% | [3]; at 50.0 µM 91.5% | [4]; [8] 98% | [4]; at 50.0 µM 96.9% | [5]; [8] 99% | [5]; at 50.0 µM 98.8% | [6]; [8] 99% | [6]; at 50.0 µM 98.8%

O=C1CCC(=O)N1SC(Cl)(Cl)Cl
active: [1]; at 50.0 µM 99.7% | [2]; at 50.0 µM 99.7% | [3]; at 50.0 µM 99.7% | [4]; at 50.0 µM 99% | [5]; at 50.0 µM 99.5% | [6]; at 50.0 µM 99.5%
inactive: [1]; [7] 21% | [1]; [8] 26% | [2]; [7] 20% | [2]; [8] 4% | [3]; [7] 7% | [3]; [8] 6% | [4]; [7] -11% | [4]; [8] -13% | [5]; [7] -12% | [5]; [8] 2% | [6]; [7] 2% | [6]; [8] 18%

C/C(=N\NC(N)=O)C(CN1CCCCC1)C(c1ccccc1)c1c(O)c2ccccc2oc1=O (configuration not stated)
active: [1]; at 50.0 µM 82.7% | [2]; at 50.0 µM 83% | [3]; at 50.0 µM 87.6% | [4]; at 50.0 µM 72.8% | [5]; at 50.0 µM 79% | [6]; at 50.0 µM 81.5%
inactive: [1]; [7] 14% | [1]; [8] 14% | [2]; [7] 15% | [2]; [8] 15% | [3]; [7] 6% | [3]; [8] 6% | [4]; [7] 0% | [4]; [8] 0% | [5]; [7] 17% | [5]; [8] 17% | [6]; [7] 17% | [6]; [8] 17%

O=C1CCCC1Cl (configuration not stated)
inactive: [1]; [7] -2% | [1]; [8] 3% | [1]; at 50.0 µM 39.8% | [2]; [7] -2% | [2]; [8] -3% | [3]; [7] -4% | [3]; [8] 0% | [3]; at 50.0 µM 12.5% | [4]; [7] -2% | [4]; [8] -8% | [5]; [7] 4% | [5]; [8] -4% | [6]; [7] -3% | [6]; [8] 3% | [6]; at 50.0 µM 56.9%
active: [2]; at 50.0 µM 82.6% | [4]; at 50.0 µM 81.9% | [5]; at 50.0 µM 99.3%

O=C(O)CN1CCN(CC(=O)O)CC(=O)[O][Hg][O]C(=O)C1
active: [1]; [7] 100% | [1]; [8] 99% | [1]; at 50.0 µM 99.3% | [2]; [7] 100% | [2]; [8] 100% | [2]; at 50.0 µM 99.4% | [3]; [7] 99% | [3]; [8] 99% | [3]; at 50.0 µM 99.5% | [4]; [7] 99% | [4]; [8] 99% | [4]; at 50.0 µM 98.3% | [5]; [7] 100% | [5]; [8] 100% | [5]; at 50.0 µM 99.3% | [6]; [7] 99% | [6]; [8] 99% | [6]; at 50.0 µM 99.2%

C[C@H]1CC[C@@]2(NC1)O[C@H]1C[C@H]3[C@@H]4CC[C@H]5C[C@@H](O)CC[C@]5(C)[C@H]4CC[C@]3(C)[C@H]1[C@@H]2C
active: [1]; [8] 96% | [1]; at 50.0 µM 92.2% | [2]; [8] 98% | [2]; at 50.0 µM 93.8% | [3]; [8] 99% | [3]; at 50.0 µM 93.5% | [4]; [8] 98% | [4]; at 50.0 µM 91.5% | [5]; [8] 99% | [5]; at 50.0 µM 92.5% | [6]; [8] 98% | [6]; at 50.0 µM 86.8%
inactive: [1]; [7] 42% | [2]; [7] 27% | [3]; [7] 66% | [4]; [7] 54% | [5]; [7] 64% | [6]; [7] 33%

O=[N+]([O-])c1cc(Cl)ccc1S(=O)(=O)F
active: [1]; [7] 98% | [1]; [8] 98% | [1]; at 50.0 µM 99.7% | [2]; [7] 98% | [2]; [8] 99% | [2]; at 50.0 µM 99.6% | [3]; [7] 99% | [3]; [8] 99% | [3]; at 50.0 µM 99.5% | [4]; [7] 98% | [4]; [8] 98% | [4]; at 50.0 µM 99.2% | [5]; [7] 98% | [5]; [8] 98% | [5]; at 50.0 µM 99.5% | [6]; [7] 96% | [6]; [8] 98% | [6]; at 50.0 µM 99.5%

[Hg][c]1ccccc1
inactive: [3]; [8] 52% | [4]; [8] 27% | [5]; [8] -2% | [6]; [8] 53%
active: [1]; [7] 99% | [1]; [8] 94% | [1]; at 50.0 µM 99.5% | [2]; [7] 99% | [2]; [8] 100% | [2]; at 50.0 µM 99.7% | [3]; [7] 100% | [3]; at 50.0 µM 99.5% | [4]; [7] 99% | [4]; at 50.0 µM 98.3% | [5]; [7] 100% | [5]; at 50.0 µM 99.6% | [6]; [7] 99% | [6]; at 50.0 µM 99.3%

C[C@@H]1C[C@H]2CC[C@H](O2)[C@H](C)C(=O)O[C@@H](C)C[C@@H]2CC[C@@H](O2)[C@@H](C)C(=O)O[C@H](C)C[C@H]2CC[C@H](O2)[C@H](C)C(=O)O[C@@H](C)C[C@@H]2CC[C@@H](O2)[C@@H](C)C(=O)O1
active: [1]; [8] 94% | [1]; at 50.0 µM 84.3% | [2]; [7] 78% | [2]; [8] 97% | [2]; at 50.0 µM 88% | [3]; [7] 88% | [3]; [8] 95% | [3]; at 50.0 µM 87.8% | [4]; [8] 83% | [4]; at 50.0 µM 81.6% | [5]; [8] 89% | [5]; at 50.0 µM 84.3% | [6]; [7] 76% | [6]; [8] 96% | [6]; at 50.0 µM 82.3%
inactive: [1]; [7] 64% | [4]; [7] 55% | [5]; [7] 62%
